Results filed as inconclusive are left out. Entries that show only a call come without a potency. Calls of active or inactive are those of the source. The call rests on the fitted dose curve.
Test: Nuclear factor erythroid 2-related factor 2/antioxidant responsive element (Nrf2/ARE) small molecule agonists: luciferase reporter gene qHTS assay in human keratinocytes (AID 1919969); further: nearly all actives have a fitted effect of over 35% in size
Details: KeratinoSens HaCaT ARE-luciferase, luminescence, 24 h; series mostly up to 92.4 µM
Source text: National Center for Advancing Translational Sciences [NCATS]
Division of Preclinical Innovation [DPI]
U.S. Environmental Protection Agency [EPA]
National Institutes of Environmental Health Sciences [NIEHS]
National Toxicology Program [NTP]
U.S. Food and Drug Administration [FDA]
Oxidative stress has been implicated in the pathogenesis of a variety of diseases ranging from cancer to neurodegeneration. The antioxidant response element (ARE) signaling pathway plays an important role in the amelioration of oxidative stress. The KeratinoSens (Givaudan, Switzerland) is an in vitro test method which quantifies luciferase induction as a measure of activation of Keap1-Nrf2-antioxidationt/electrophile response element (ARE) dependant pathway in HaCaT human keratinocytes stably transfected with a selectable plasmid. The KeratinoSens assay is a cell-based assay with a reporter cell line to detect potential skin sensitizers by their ability to induce the Nrf2/ARE-response. The activation of the report gene under culture conditions can be detected by ONE-Glo Luciferase Assay System (Promega, Madison, WI). This cell line has been used to screen the Tox21 10K compound library to identify agonists that induce oxidative stress. The cytotoxicity of the Tox21 compound library against the KS-ARE cell line was tested in parallel by measuring the cell viability using CellTiter- Fluor assay system (Promega, Madison, WI) in the same wells.
HaCaT derived cell line KeratinoSens were dispensed at 1,500 cells/5uL/well in 1536-well white wall/solid bottom plates using a Multidrop Combi (ThermoFisher Scientific, Waltham, MA) dispenser. After the assay plates were incubated at 37 C/5% CO2 for 5 h, 23 nL of compounds dissolved in DMSO, positive controls or DMSO only was transferred to the assay plate by a pintool workstation (Kalypsys, San Diego, CA). The plates were incubated at 37 C/5% CO2 for 23 h, followed by addition of 1uL/well of CellTiter-Fluor reagent into the assay plates using a Flying Reagent Dispenser (Aurora Discovery, San Diego, CA) for cell viability readout that measures cytotoxicity. After 1 h incubation at 37 C/5% CO2 the fluorescence intensity was measured using a ViewLux (PerkinElmer, Shelton, CT) plate reader. Then 4uL/well of One-Glo were added using a Flying Reagent Dispenser. After the plates were incubated at room temperature for 30 min, the luminescence intensity in the assay plates was measured using ViewLux plate reader.
Potency means the concentration at half of the fitted maximal effect.

SMILES	Potency	activity, positive = activation
CCOc1cc(C(C)(C)C)ccc1C1COC(c2c(F)cccc2F)=N1 (stereo not given)	inactive	–
N#CC(Br)(Br)C(N)=O	inactive	–
CCCN1CCC[C@@H]2Cc3[nH]ncc3C[C@H]21	inactive	–
COc1cccc(C(=O)CCN[C@@H](C)[C@H](O)c2ccccc2)c1	33.5 µM (active)	–
Oc1cc(Cl)cc(Cl)c1	inactive	–
Oc1ccc(I)cc1	inactive	–
COC(=O)c1ccccc1S(=O)(=O)NC(=O)Nc1nc(C)cc(C)n1	inactive	–
CCSC(C)CC1CC(=O)C(/C(CC)=N/OC/C=C/Cl)=C(O)C1 (stereo not given)	inactive	–
CC(Cc1ccc2c(c1)OCO2)NO (stereo not given)	inactive	–
CSC(=O)c1c(C(F)F)nc(C(F)(F)F)c(C(=O)SC)c1CC(C)C	24.2 µM (active)	–
C[C@H]1CCC[C@H](O)CCCCCc2cc(O)cc(O)c2C(=O)O1	inactive	–
CC(=O)[O][Sn]([c]1ccccc1)([c]1ccccc1)[c]1ccccc1	0.0193 µM (active)	–
Oc1c(Cl)cccc1Cl	inactive	–
O=C(NC(=O)c1c(F)cccc1F)Nc1ccc(Oc2ccc(C(F)(F)F)cc2Cl)cc1F	inactive	–
O=C1c2ccccc2C(=O)C1C(=O)C(c1ccccc1)c1ccc(Cl)cc1 (stereo not given)	inactive	–
O=C(Oc1ccc(Br)cc1)N1CCN2CCC1CC2	inactive	–
COc1cc(CC(C)N)c(OC)cc1Br (stereo not given)	inactive	–
CC(O)C#N (stereo not given)	61.1 µM (active)	–
COc1ccc2[nH]cc(CCN(C(C)C)C(C)C)c2c1	inactive	–
C=CCc1ccc(OC(=O)Cc2ccccc2)c(OC)c1	inactive	–

SMILES	Potency	activity, positive = activation
CC(C)CC(C)Nc1ccc(Nc2ccccc2)cc1 (stereo not given)	23.9 µM (active)	–
C=CCC1([C@H](C)CCC)C(=O)NC(=O)NC1=O	inactive	–
COCC(C)N(C(=O)CCl)c1c(C)csc1C (stereo not given)	68.6 µM (active)	–
CSCCCN=C=S	61.1 µM (active)	–
CCOC(=O)CCl	inactive	–
S=C=NCc1ccccc1	27.6 µM (active)	–
Fc1ccc(C2(Cn3cncn3)OC2c2ccccc2Cl)cc1 (stereo not given)	inactive	–
CC(C)CC(N(C)C)C1(c2ccc(Cl)cc2)CCC1 (stereo not given)	inactive	–
CCOC(=O)/C=C(C)/C=C/C[C@@H](C)CCCC(C)C	68.6 µM (active)	–
CCCCCCC(=O)CCCCCC/C=C/C[C@@H](O)[C@H](O)[C@@](N)(CO)C(=O)O	–	-3.71% [at 19 µM] (inactive)
CC(Cl)(Cl)[N+](=O)[O-]	inactive	–
CC1(C)CCC(Cc2ccc(Cl)cc2)C1(O)Cn1cncn1 (stereo not given)	inactive	–
O=C(CCl)C(Cl)Cl	7.77 µM (active)	–
[F][Sn]([c]1ccccc1)([c]1ccccc1)[c]1ccccc1	0.545 µM (active)	–
O=C(NC(O)C(Cl)(Cl)Cl)NC(O)C(Cl)(Cl)Cl (stereo not given)	inactive	–
CN(C1CCCCC1)C1CCCCC1	inactive	–
CNC(=O)O/N=C(\C)SC	inactive	–
Oc1ccc(C2(c3ccc(O)cc3)CCCCC2)cc1	inactive	–
O=C1C(=O)c2cccc3cccc1c23	27.3 µM (active)	–
CC(=O)c1ccc(-c2ccccc2)cc1	inactive	–

— PubChem BioAssay (Tox21)
